Among the data in PubChem BioAssay AID1508625 (Wald Lab, School of Medicine, Case Western Reserve …, 2021) are corrected activity, negative = more killing and z-score values, retold here.

A short description of this experiment: enhancers of NK cell killing of ovarian tumor cells, primary screen, imaging, OVCAR3, primary NK cells, calcein-AM imaging (AID 1508625).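 Note: compound given to NK cells 16 h before adding targets at 1.5 to 1 ratio.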 The settings on record: OVCAR3 lysis by primary NK cells, at 5 µM; z-score: measured here: robust Z-score, single-point normalisation.

Take `Cc1ccc(NC(=O)CSc2nc3c([nH]c4ccccc43)c(=O)n2-c2ccc(F)cc2)cc1`: the corrected activity, negative = more killing was -5.11% and the z-score is -1.27.

In the case of `CCOc1cc(C(=S)N2CCCCC2)ccc1OC(=O)c1ccc(OC)cc1`, the corrected activity, negative = more killing was -5.85% and the z-score is -2.2.

On to `COc1ccc(OCCCN2CCc3ccccc3C2)cc1`, for which the corrected activity, negative = more killing was -4.65% and the z-score is -2.58.

Turning to `CCOc1ccc(S(=O)(=O)NC(C)C)c2cccnc12`, the corrected activity, negative = more killing is -3.65% and the z-score is -1.16.

Consider `CCOC(=O)c1ccc(NC(=O)C(=O)N2CCCC2)cc1`, for which the corrected activity, negative = more killing is -5.89% and the z-score was -2.55.

In the case of `Cn1c(SCC(=O)c2ccccc2)nc2c([nH]c3ccccc32)c1=O`, the corrected activity, negative = more killing is -5.65% and the z-score was -1.41.

With `O=C(CCn1c(SCc2ccccc2Cl)nc2cc3c(cc2c1=O)OCO3)N1CCN(c2ccccc2)CC1`, the corrected activity, negative = more killing was -5.52% and the z-score is -1.46.

Turning to `CCc1noc(C)c1C(=O)N1CC(C)OC(C)C1` (configuration not stated), the corrected activity, negative = more killing was -2.62% and the z-score was -1.08.

Turning to `O=C(NN=Cc1cccc2ccccc12)c1cncc(Br)c1`, the corrected activity, negative = more killing is -7.56% and the z-score is -2.98.

For `O=C(c1cc(-c2ccc3c(c2)OCO3)nc2ccccc12)N1CCN(Cc2ccc3c(c2)OCO3)CC1`, the corrected activity, negative = more killing was -3.33% and the z-score is -1.37.

Regarding `COc1ccccc1Cn1c(=S)[nH]c2cc(Cl)ccc2c1=O`, the corrected activity, negative = more killing was -3.97% and the z-score is -1.05.

As to `O=C1C(=O)N(Cc2cccnc2)C(c2ccncc2)C1=C(O)c1ccc(F)cc1` (configuration not stated), the corrected activity, negative = more killing is -3.73% and the z-score is -1.62.

In the case of `CCCSc1nc2c([nH]c3ccccc32)c(=O)n1-c1ccc(F)cc1`, the corrected activity, negative = more killing is -3.57% and the z-score was -0.888.

Take `CC(=O)Oc1ccc(C(=O)Nc2nc3ccc4ccccc4c3s2)cc1`: the corrected activity, negative = more killing was -1.08% and the z-score is -0.335.

With `O=C(c1nn2c(C(F)(F)F)cc(-c3ccco3)nc2c1Br)N1CCCCC1`, the corrected activity, negative = more killing is -4.92% and the z-score was -1.85.

As to `Cc1c(Cl)cccc1NC(=O)c1sc2ncn(CC(=O)N3CCOCC3)c(=O)c2c1C`, the corrected activity, negative = more killing is 0.676% and the z-score is 0.246.

On to `O=[N+]([O-])c1ccc(OCCCN2CCNCC2)cc1`, for which the corrected activity, negative = more killing was -3.62% and the z-score is -2.02.

Take `Cc1ccc2c(N)c(C#N)sc2n1`: the corrected activity, negative = more killing was -0.436% and the z-score was -0.166.

Regarding `CC(C)=NNC(=O)C(=O)Nc1cccc(Cl)c1`, the corrected activity, negative = more killing is -3.01% and the z-score is -1.56.

Turning to `COc1ccc(CN2C(=O)c3ccccc3C2C(=O)NCCCN2CC(C)CC(C)C2)cc1` (configuration not stated), the corrected activity, negative = more killing is -3.06% and the z-score is -0.869.

On to `CC(=O)SCCC(=O)N1C(C)CCCC1C(=O)O` (configuration not stated), for which the corrected activity, negative = more killing was -3.02% and the z-score was -1.19.

Regarding `NC(C(=O)O)C(O)c1cccc([N+](=O)[O-])c1` (configuration not stated), the corrected activity, negative = more killing is -0.723% and the z-score was -0.224.

In the case of `c1ccc(CN2CCN(Cc3ccc4ccccc4c3)CC2)nc1`, the corrected activity, negative = more killing is -2.43% and the z-score was -1.08.

Take `COCc1cccc(NS(=O)(=O)Cc2ccccc2)c1`: the corrected activity, negative = more killing was 0.328% and the z-score was 0.183.

Turning to `O=C(NCc1ccccn1)c1sc2cc([N+](=O)[O-])ccc2c1Cl`, the corrected activity, negative = more killing was -2.44% and the z-score is -0.775.

For `CCOc1cccc(-c2cc(C(=O)O)c3ccccc3n2)c1`, the corrected activity, negative = more killing was -4.28% and the z-score is -1.76.

Take `COc1cccc(NS(=O)(=O)c2ccc3c(c2)[C@H]2C=CC[C@H]2[C@@H](c2ccccc2Cl)N3)c1`: the corrected activity, negative = more killing was -8.83% and the z-score is -2.64.

Consider `CC(C)(C)c1ccc(C(=O)CC2(O)C(=O)Nc3ccc(Cl)cc32)cc1` (configuration not stated), for which the corrected activity, negative = more killing is -2.41% and the z-score is -0.898.

For `COc1cccc(Nc2ncnc3sc(C)c(S(=O)(=O)N4CCC(C)CC4)c23)c1`, the corrected activity, negative = more killing is -2.61% and the z-score is -0.65.

Consider `CCCC(=O)Nc1cc(-c2nc3ccc(C)cc3o2)ccc1Cl`, for which the corrected activity, negative = more killing is -2.67% and the z-score was -1.43.

As to `O=C1c2ccccc2C(=O)N1CCCCCCN1CCN(c2cccc(Cl)c2)CC1`, the corrected activity, negative = more killing was -4.02% and the z-score is -0.848.

Take `O=C1C(=O)N(CCCN2CCOCC2)C(c2ccco2)C1=C(O)c1ccc(F)cc1` (configuration not stated): the corrected activity, negative = more killing was -4.3% and the z-score is -1.86.

Take `O=C(Nc1ccc(Cc2ccncc2)cc1)C1CCC(N2C(=O)C3CC=CCC3C2=O)CC1` (configuration not stated): the corrected activity, negative = more killing is -4.96% and the z-score was -1.89.

As for `Cc1nn2c(N)cc(-c3ccccc3)nc2c1-c1ccccc1`, the corrected activity, negative = more killing was -0.835% and the z-score was -0.365.

Regarding `Cc1ccc(-c2cc(C(F)(F)F)n3ncc(C(=O)N4CCC(C)CC4)c3n2)cc1`, the corrected activity, negative = more killing is -5.63% and the z-score was -1.79.

For `CC(C)CCNC(=O)c1c[nH]c2ccc(S(=O)(=O)N3CC(C)CC(C)C3)cc2c1=O` (configuration not stated), the corrected activity, negative = more killing is -3.33% and the z-score is -1.21.

Consider `Cc1ccccc1OCC(=O)Nc1c[nH]c(=O)[nH]c1=O`, for which the corrected activity, negative = more killing was -0.837% and the z-score is -0.363.

`O=C(Nc1ccccc1-c1nc2ccccc2[nH]1)c1ccc(S(=O)(=O)N2CCCC2)cc1`: the corrected activity, negative = more killing is 0.864% and the z-score was 0.306.

As for `CC1CCC(NC2CCCc3c2[nH]c2ccc([N+](=O)[O-])cc32)CC1` (configuration not stated), the corrected activity, negative = more killing was 3.89% and the z-score was 1.7.

For the molecule `O=C(Nc1cccc(Br)c1)c1ccc2snnc2c1`, the corrected activity, negative = more killing was -3.91% and the z-score was -1.17.

Consider `Nc1cc(OC(=O)c2ccccc2Br)nn1S(=O)(=O)c1ccccc1`, for which the corrected activity, negative = more killing was -1.18% and the z-score was -0.375.

Take `CCc1ccccc1-n1cnc2cc(C(=O)NCc3ccc(C)cc3)ccc21`: the corrected activity, negative = more killing was -4.47% and the z-score was -1.2.

For the molecule `O=C(Nc1ccccc1Cl)c1cccc([N+](=O)[O-])c1`, the corrected activity, negative = more killing was -1.44% and the z-score is -0.51.

Regarding `COc1cc(OC)c(C=Nc2ccc(OC(F)(F)F)cc2)cc1Br`, the corrected activity, negative = more killing was -1.81% and the z-score is -0.768.

In the case of `COc1ccc(C)cc1NC(=O)c1oc(=O)c2ccccc2c1-c1ccccc1`, the corrected activity, negative = more killing was -11.3% and the z-score is -2.78.

`O=C(NC1CCCCCC1)c1coc(=O)c2ccccc12`: the corrected activity, negative = more killing was -2.46% and the z-score was -0.781.
